The results in this text go back to paper PMC7862700, “An all-to-all approach to the identification of sequence-specific readers for epigenetic DNA modifications on cytosine”.

Common to all, as to experiment: DAPPL (digital affinity profiling via proximity ligation, sequencing); 10 mM Tris-HCl pH 7.5, 50 mM NaCl, 1 mM DTT, 4% glycerol, room temperature, 30 min; GST-TFs on glutathione beads, 16-mer random dsDNA library, 0.1% formaldehyde crosslink after washing; high values mean tight binding
What all share (conditions): protein: recombinant; tags: N-terminal GST; dsDNA, one strand shown

The target in assay [1] is T1, FLI1 (Homo sapiens, UniProt Q01543 1-452).
T1 sequence: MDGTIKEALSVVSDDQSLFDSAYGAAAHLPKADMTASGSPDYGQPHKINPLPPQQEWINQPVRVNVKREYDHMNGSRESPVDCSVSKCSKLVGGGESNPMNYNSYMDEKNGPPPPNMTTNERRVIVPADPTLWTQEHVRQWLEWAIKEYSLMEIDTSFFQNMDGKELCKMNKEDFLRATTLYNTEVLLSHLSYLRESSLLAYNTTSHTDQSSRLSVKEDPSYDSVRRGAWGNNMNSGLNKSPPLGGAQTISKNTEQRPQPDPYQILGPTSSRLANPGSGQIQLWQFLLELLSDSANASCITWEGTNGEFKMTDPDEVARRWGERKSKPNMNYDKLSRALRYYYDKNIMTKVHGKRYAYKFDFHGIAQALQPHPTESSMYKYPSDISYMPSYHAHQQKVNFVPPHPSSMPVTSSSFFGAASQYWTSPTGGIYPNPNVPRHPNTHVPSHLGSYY
The gist of the method:
(§1)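 Each value of binding signal is a hexamer's read frequency for a factor divided by the same hexamer's frequency in the tag-only sample. Barcoded, bead-captured GST fusions of human transcription factors made in yeast were pooled with that sample and incubated with 200 nmole of a random double-stranded 16-mer DNA library in Tris/NaCl/DTT/glycerol buffer at room temperature for 30 min. Washing, 0.1% formaldehyde crosslinking, proximity ligation, PCR and Illumina NextSeq500 sequencing followed.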

Assay [2] concerns the target T2, ELK1 (Homo sapiens, UniProt P19419 1-428).
T2 sequence: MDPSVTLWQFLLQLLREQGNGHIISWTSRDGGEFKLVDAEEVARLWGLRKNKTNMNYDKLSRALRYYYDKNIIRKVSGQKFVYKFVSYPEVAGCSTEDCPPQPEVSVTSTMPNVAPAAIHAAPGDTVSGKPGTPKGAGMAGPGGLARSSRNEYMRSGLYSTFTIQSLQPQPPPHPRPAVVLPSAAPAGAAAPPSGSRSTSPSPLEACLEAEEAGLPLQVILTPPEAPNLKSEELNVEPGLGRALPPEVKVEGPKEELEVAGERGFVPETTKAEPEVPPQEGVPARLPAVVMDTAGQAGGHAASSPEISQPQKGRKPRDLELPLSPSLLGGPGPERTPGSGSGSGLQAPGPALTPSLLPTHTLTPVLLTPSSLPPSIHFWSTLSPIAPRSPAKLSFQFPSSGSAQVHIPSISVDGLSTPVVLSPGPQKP
Summed up:
as §1

The target in assay [3] is T3, GABPA (Homo sapiens, UniProt Q06546 1-454).
T3 sequence: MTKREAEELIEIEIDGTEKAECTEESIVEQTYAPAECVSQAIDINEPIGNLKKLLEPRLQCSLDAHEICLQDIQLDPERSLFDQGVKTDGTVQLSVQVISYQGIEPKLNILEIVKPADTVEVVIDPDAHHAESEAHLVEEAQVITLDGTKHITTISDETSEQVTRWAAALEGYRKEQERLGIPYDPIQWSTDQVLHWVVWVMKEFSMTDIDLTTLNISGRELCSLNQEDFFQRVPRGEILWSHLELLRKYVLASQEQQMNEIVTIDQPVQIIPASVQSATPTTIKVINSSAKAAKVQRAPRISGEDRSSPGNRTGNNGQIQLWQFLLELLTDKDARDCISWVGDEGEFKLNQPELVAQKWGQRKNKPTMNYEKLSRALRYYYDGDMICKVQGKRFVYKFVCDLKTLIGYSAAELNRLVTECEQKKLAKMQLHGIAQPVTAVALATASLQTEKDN
Summed up:
as §1

Assay [4] has as its target T4, ERG (Homo sapiens, UniProt P11308 1-479).
T4 sequence: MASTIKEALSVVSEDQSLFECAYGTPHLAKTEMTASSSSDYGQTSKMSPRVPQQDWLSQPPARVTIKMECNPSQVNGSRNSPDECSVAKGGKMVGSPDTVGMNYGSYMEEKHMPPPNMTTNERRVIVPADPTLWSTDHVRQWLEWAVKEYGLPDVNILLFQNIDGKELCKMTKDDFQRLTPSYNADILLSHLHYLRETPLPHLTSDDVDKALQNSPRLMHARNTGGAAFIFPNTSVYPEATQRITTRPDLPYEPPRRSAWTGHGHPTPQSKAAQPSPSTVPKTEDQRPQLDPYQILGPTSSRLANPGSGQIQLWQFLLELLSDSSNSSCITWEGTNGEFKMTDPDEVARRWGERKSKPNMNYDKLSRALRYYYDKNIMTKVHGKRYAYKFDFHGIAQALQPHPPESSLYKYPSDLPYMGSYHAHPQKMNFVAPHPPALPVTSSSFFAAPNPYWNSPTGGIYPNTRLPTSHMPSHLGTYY
The gist of the method: as §1

Assay [5] concerns the target ELF1 (Homo sapiens, UniProt P32519 1-619). Summed up:
as §1

Assay [6] deals with T5, EHF (Homo sapiens, UniProt Q9NZC4 1-300).
T5 sequence: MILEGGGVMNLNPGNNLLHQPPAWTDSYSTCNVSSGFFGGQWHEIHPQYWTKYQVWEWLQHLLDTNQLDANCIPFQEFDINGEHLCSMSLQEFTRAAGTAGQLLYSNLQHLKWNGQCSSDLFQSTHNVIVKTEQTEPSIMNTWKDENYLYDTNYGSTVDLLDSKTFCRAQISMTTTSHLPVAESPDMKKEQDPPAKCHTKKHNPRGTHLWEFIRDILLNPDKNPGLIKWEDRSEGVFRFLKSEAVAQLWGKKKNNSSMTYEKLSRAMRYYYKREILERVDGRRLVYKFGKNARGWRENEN
Summed up: as §1

Assay [7] has as its target SPI1 (Homo sapiens, UniProt P17947 1-270). Summed up:
as §1

The target of assay [8] is SPIB (Homo sapiens, UniProt Q01892 1-262). Summed up:
as §1

The target in assay [9] is T6, ELK3 (Homo sapiens, UniProt P41970 1-407).
T6 sequence: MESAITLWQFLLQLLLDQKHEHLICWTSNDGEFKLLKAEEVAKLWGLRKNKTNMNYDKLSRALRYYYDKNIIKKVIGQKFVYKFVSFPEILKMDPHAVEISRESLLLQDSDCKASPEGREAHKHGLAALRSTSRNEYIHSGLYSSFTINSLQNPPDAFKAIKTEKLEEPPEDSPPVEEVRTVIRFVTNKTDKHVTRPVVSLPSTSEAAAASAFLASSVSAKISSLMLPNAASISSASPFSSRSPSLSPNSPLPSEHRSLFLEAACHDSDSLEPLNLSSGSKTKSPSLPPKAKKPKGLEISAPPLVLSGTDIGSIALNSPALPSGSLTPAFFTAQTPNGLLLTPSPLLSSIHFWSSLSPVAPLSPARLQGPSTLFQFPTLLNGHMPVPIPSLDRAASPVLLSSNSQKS
Summed up:
as §1

Sequence of ELF1 (P32519 whole entry): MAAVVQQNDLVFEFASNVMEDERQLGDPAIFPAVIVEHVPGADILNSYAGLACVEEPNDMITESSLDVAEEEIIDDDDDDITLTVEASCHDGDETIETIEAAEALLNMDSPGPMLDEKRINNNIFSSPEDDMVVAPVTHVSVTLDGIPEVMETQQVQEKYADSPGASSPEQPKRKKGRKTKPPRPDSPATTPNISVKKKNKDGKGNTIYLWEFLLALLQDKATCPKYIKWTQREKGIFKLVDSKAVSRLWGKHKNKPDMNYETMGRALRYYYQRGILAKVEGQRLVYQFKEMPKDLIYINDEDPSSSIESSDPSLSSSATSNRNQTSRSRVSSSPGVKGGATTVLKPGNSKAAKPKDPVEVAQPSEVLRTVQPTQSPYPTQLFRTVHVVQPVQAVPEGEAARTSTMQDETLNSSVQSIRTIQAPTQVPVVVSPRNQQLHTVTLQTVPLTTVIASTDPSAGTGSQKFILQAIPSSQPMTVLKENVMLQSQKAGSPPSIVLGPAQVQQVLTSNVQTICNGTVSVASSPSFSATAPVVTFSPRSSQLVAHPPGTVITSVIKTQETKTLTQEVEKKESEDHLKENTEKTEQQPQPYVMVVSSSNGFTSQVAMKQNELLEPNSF
Sequence of SPIB (Q01892 whole entry): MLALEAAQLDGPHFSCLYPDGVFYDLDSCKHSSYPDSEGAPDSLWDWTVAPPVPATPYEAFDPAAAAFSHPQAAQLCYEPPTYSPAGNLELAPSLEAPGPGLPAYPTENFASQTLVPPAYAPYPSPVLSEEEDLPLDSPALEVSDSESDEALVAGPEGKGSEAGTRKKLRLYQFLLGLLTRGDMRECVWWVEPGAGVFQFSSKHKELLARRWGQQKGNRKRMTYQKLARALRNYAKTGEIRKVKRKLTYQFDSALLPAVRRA

As to ATATAG, the binding signal is 1.15 fold enrichment (6-mer frequency, TF over GST control) in assay [1]; 1.17 fold enrichment (6-mer frequency, TF over GST control) in [2]; 1.29 fold enrichment (6-mer frequency, TF over GST control) in [3]; 1.19 fold enrichment (6-mer frequency, TF over GST control) in assay [4]; 1.17 fold enrichment (6-mer frequency, TF over GST control) in assay [5]; 1.22 fold enrichment (6-mer frequency, TF over GST control) in [6]. In addition, the binding signal in assay [7] was 1.2 fold enrichment (6-mer frequency, TF over GST control); in assay [8] it was 1.2 fold enrichment (6-mer frequency, TF over GST control); in assay [9] it was 1.23 fold enrichment (6-mer frequency, TF over GST control).

Take CTTATC: the binding signal in assay [1] was 1.18 fold enrichment (6-mer frequency, TF over GST control); in [2], 1.15 fold enrichment (6-mer frequency, TF over GST control); in assay [3], 1.16 fold enrichment (6-mer frequency, TF over GST control); in [4], 1.1 fold enrichment (6-mer frequency, TF over GST control); in assay [5], 1.21 fold enrichment (6-mer frequency, TF over GST control); in [6], 1.08 fold enrichment (6-mer frequency, TF over GST control). Also, the binding signal was 1.2 fold enrichment (6-mer frequency, TF over GST control) in assay [7]; 1.21 fold enrichment (6-mer frequency, TF over GST control) in assay [8]; 1.09 fold enrichment (6-mer frequency, TF over GST control) in [9].

With ATTTAC, the binding signal is 1.22 fold enrichment (6-mer frequency, TF over GST control) in assay [1]; 1.29 fold enrichment (6-mer frequency, TF over GST control) in assay [2]; 1.23 fold enrichment (6-mer frequency, TF over GST control) in assay [3]; 1.27 fold enrichment (6-mer frequency, TF over GST control) in assay [4]; 1.28 fold enrichment (6-mer frequency, TF over GST control) in assay [5]; 1.33 fold enrichment (6-mer frequency, TF over GST control) in [6]. For the same sequence, the binding signal in assay [7] was 1.28 fold enrichment (6-mer frequency, TF over GST control); in [8], 1.23 fold enrichment (6-mer frequency, TF over GST control); in [9] it was 1.21 fold enrichment (6-mer frequency, TF over GST control).

Regarding ATCATC, the binding signal in [1] was 1.17 fold enrichment (6-mer frequency, TF over GST control); in [2], 1.2 fold enrichment (6-mer frequency, TF over GST control); in assay [3], 1.19 fold enrichment (6-mer frequency, TF over GST control); in assay [4] it was 1.17 fold enrichment (6-mer frequency, TF over GST control); in [5], 1.25 fold enrichment (6-mer frequency, TF over GST control); in assay [6], 1.25 fold enrichment (6-mer frequency, TF over GST control). In addition, the binding signal in assay [7] is 1.14 fold enrichment (6-mer frequency, TF over GST control); in assay [8], 1.19 fold enrichment (6-mer frequency, TF over GST control); in [9] it was 1.08 fold enrichment (6-mer frequency, TF over GST control).

In the case of AGCTTT, the binding signal is 1.21 fold enrichment (6-mer frequency, TF over GST control) in [1]; 1.2 fold enrichment (6-mer frequency, TF over GST control) in assay [2]; 1.13 fold enrichment (6-mer frequency, TF over GST control) in assay [3]; 1.12 fold enrichment (6-mer frequency, TF over GST control) in [4]; 1.2 fold enrichment (6-mer frequency, TF over GST control) in [5]; 1.11 fold enrichment (6-mer frequency, TF over GST control) in assay [6]. Moreover, the binding signal is 1.16 fold enrichment (6-mer frequency, TF over GST control) in assay [7]; 1.04 fold enrichment (6-mer frequency, TF over GST control) in assay [8]; 1.13 fold enrichment (6-mer frequency, TF over GST control) in assay [9].

For TCCATA, the binding signal in assay [1] was 1.33 fold enrichment (6-mer frequency, TF over GST control); in [2], 1.3 fold enrichment (6-mer frequency, TF over GST control); in [3], 1.18 fold enrichment (6-mer frequency, TF over GST control); in assay [4] it was 1.25 fold enrichment (6-mer frequency, TF over GST control); in [5], 1.23 fold enrichment (6-mer frequency, TF over GST control); in [6], 1.24 fold enrichment (6-mer frequency, TF over GST control). For the same sequence, the binding signal was 1.18 fold enrichment (6-mer frequency, TF over GST control) in [7]; 1.21 fold enrichment (6-mer frequency, TF over GST control) in assay [8]; 1.35 fold enrichment (6-mer frequency, TF over GST control) in assay [9].

In the case of ATAACT, the binding signal is 1.23 fold enrichment (6-mer frequency, TF over GST control) in [1]; 1.21 fold enrichment (6-mer frequency, TF over GST control) in assay [2]; 1.29 fold enrichment (6-mer frequency, TF over GST control) in [3]; 1.22 fold enrichment (6-mer frequency, TF over GST control) in assay [4]; 1.32 fold enrichment (6-mer frequency, TF over GST control) in [5]; 1.24 fold enrichment (6-mer frequency, TF over GST control) in [6]. The binding signal was 1.22 fold enrichment (6-mer frequency, TF over GST control) in [7]; 1.36 fold enrichment (6-mer frequency, TF over GST control) in assay [8]; 1.22 fold enrichment (6-mer frequency, TF over GST control) in [9].

As for TTACTC, the binding signal is 1.31 fold enrichment (6-mer frequency, TF over GST control) in [1]; 1.24 fold enrichment (6-mer frequency, TF over GST control) in [2]; 1.26 fold enrichment (6-mer frequency, TF over GST control) in [3]; 1.19 fold enrichment (6-mer frequency, TF over GST control) in [4]; 1.24 fold enrichment (6-mer frequency, TF over GST control) in assay [5]; 1.34 fold enrichment (6-mer frequency, TF over GST control) in assay [6]. Moreover, the binding signal in assay [7] was 1.32 fold enrichment (6-mer frequency, TF over GST control); in assay [8] it was 1.24 fold enrichment (6-mer frequency, TF over GST control); in [9] it was 1.26 fold enrichment (6-mer frequency, TF over GST control).
